Reference: PubChem BioAssay (NCATS)
Where “and” joins values, the source holds several entries; their conditions need not be identical. Equal entries are not always repeated. Records with an inconclusive call do not appear. Calls of active or inactive are those of the source. Calls come from the whole dose curve; as a rule, active = well fitted inhibition curve with a large enough effect in the signal ratio, with a control signal flat (not every such curve was filed as active); inconclusive = small, poorly fitted or top-dose-only effect, or effect the other way, or a change in a side signal; inactive = no such curve, though single readings can be large or run the other way; the % refers to the signal ratio.

System: not listed separately
Assay: qHTS assay for small molecule antagonists of retinoid X receptor alpha signaling (AID 588546)
Conditions: HEK293T RXRa-UAS-bla, beta-lactamase ratio, antagonist mode; measured here: W530 green channel, cytotoxicity proxy
Outline: (§1)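 Beta-lactamase reporter inhibition, read as CCF4 fluorescence ratio (ex 405, em 460/530 nm) after 2 h at RT. HEK293T UAS-bla cells, 2500/well, were stimulated with 9-cis-RA at 500 or 100 nM final alongside test compound for 18 h at 37 C.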
% is set by controls: 0 for no effect and ±100 for the full control effect.

SMILES | max response
Nc1ccc([N+](=O)[O-])cc1Cl | -11.1%
CCCCC(CC)C(=O)Cl (centres undefined) | -9.74%
CCOP(=O)(OCC)SCSCC | -15.2%
CCOP(=O)(OCC)SCSC(C)(C)C | -15.4%
CNC(=O)Oc1ccc(N(C)C)c(C)c1 | -12.9%
COC(=O)c1ccccc1CS(=O)(=O)NC(=O)Nc1nc(OC)cc(OC)n1 | 1.62%
Cc1cc(Cl)ccc1OCC(=O)O | -3.03% and 10.9%
CCOP(=S)(OCC)Oc1cnc2ccccc2n1 | 6.33%
CCOP(=S)(S)OCC | -11.3%
CCCCN(CC)C(=O)SCCC | -6.82%
O=[N+]([O-])c1ccc(Oc2ccc(C(F)(F)F)cc2[N+](=O)[O-])cc1 | -9.24%
C/C=C(\C)C(=O)O[C@H]1C[C@@H](OC(C)=O)[C@@]2(C(=O)OC)CO[C@H]3[C@@H](O)[C@@](C)([C@]45O[C@@]4(C)[C@H]4C[C@@H]5O[C@@H]5OC=C[C@@]54O)[C@H]4[C@]1(CO[C@]4(O)C(=O)OC)[C@@H]32 | -5.84%
C=CC1(C)OC(=O)N(c2cc(Cl)cc(Cl)c2)C1=O (centres undefined) | -0.794%

Target: Retinoic acid receptor RXR-alpha (Homo sapiens) (UniProt P19793)
Assay: as above
Conditions: HEK293T RXRa-UAS-bla, beta-lactamase ratio, antagonist mode
Outline: as §1

Chain of Retinoic acid receptor RXR-alpha (Homo sapiens) (P19793 whole entry, looked up): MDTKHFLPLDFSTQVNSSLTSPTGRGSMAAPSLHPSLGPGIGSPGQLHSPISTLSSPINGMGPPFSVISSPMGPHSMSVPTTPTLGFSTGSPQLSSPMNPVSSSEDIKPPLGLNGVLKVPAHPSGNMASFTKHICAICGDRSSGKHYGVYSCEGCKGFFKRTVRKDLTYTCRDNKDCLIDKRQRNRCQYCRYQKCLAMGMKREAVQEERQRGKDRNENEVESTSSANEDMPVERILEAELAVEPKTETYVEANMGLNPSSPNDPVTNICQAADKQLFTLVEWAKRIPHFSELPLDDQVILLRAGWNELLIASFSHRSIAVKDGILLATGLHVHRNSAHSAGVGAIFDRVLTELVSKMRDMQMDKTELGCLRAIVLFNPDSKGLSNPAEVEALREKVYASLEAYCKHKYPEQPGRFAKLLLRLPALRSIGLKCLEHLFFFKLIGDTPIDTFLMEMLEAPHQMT

SMILES | max response
C/C(=N\NC(=O)Nc1cc(F)cc(F)c1)c1ncccc1C(=O)O | -18.2% (inactive) and 0.0153% (inactive)
CCCC1COC(Cn2cncn2)(c2ccc(Cl)cc2Cl)O1 (centres undefined) | 2.1% (inactive)
Cc1cnc(C2=NC(C)(C(C)C)C(=O)N2)c(C(=O)O)c1 (centres undefined) | 9.76% (inactive)
O=S(=O)(c1ccc(O)cc1)c1ccc(O)cc1 | 15.4% (inactive)
CCOP(=O)(O)C(N)=O | -9.79% (inactive)
CCOc1nc(NC)nc(NC(=O)NS(=O)(=O)c2ccccc2C(=O)OC)n1 | 20.8% (inactive)
COc1ccc(O)c(C(C)(C)C)c1 | 7.69% (inactive)
CCOP(=S)(OCC)SCC(=O)NC(C)C | -1.4% (inactive)
NS(=O)(=O)C(F)(F)C(F)(F)C(F)(F)C(F)(F)C(F)(F)C(F)(F)C(F)(F)C(F)(F)F | -55.1% (inactive)
Clc1ccc([C@]2(Cn3cncn3)C[C@@H](Br)CO2)c(Cl)c1 | -12.9% (inactive) and -9.53% (inactive)
CCOP(=O)(SC(C)CC)SC(C)CC (centres undefined) | -13.8% (inactive)
CNC(=O)Oc1cccc2c1OC(C)(C)C2O (centres undefined) | -10.3% (inactive)
C/C(=N\C(N)=O)N(C)Cc1ccc(Cl)nc1 | -3.51% (inactive)
O=S1OC[C@@H]2[C@H](CO1)[C@@]1(Cl)C(Cl)=C(Cl)[C@]2(Cl)C1(Cl)Cl (some centres undefined) | -70.2% (inactive) and -50.2% (inactive)
FC(F)(F)c1ccc(OCCCOc2c(Cl)cc(OCC=C(Cl)Cl)cc2Cl)nc1 | 3.21% (inactive)
C=CCC1=C(C)[C@@H](OC(=O)[C@@H]2[C@@H](C=C(C)C)C2(C)C)CC1=O | -11.9% (inactive)

SMILES | max response
Cc1ccccc1C(=O)Nc1cccc(OC(C)C)c1 | -11.3% (inactive)
CCOC1Oc2ccc(OS(C)(=O)=O)cc2C1(C)C (centres undefined) | -7.44% (inactive)
Nc1ccc([N+](=O)[O-])cc1Cl | -1.45% (inactive)
CCCCC(CC)C(=O)Cl (centres undefined) | 2.12% (inactive)
CCOP(=O)(OCC)SCSCC | -5.71% (inactive)
CCOP(=O)(OCC)SCSC(C)(C)C | -1.69% (inactive)
CNC(=O)Oc1ccc(N(C)C)c(C)c1 | 7.08% (inactive)
COC(=O)c1ccccc1CS(=O)(=O)NC(=O)Nc1nc(OC)cc(OC)n1 | -11% (inactive)
Cc1cc(Cl)ccc1OCC(=O)O | 3.77% (inactive) and -0.223% (inactive)
CCOP(=S)(OCC)Oc1cnc2ccccc2n1 | -25.5% (inactive)
CCOP(=S)(S)OCC | -16.6% (inactive)
CCCCN(CC)C(=O)SCCC | 3.02% (inactive)
O=[N+]([O-])c1ccc(Oc2ccc(C(F)(F)F)cc2[N+](=O)[O-])cc1 | 0.243% (inactive)
C/C=C(\C)C(=O)O[C@H]1C[C@@H](OC(C)=O)[C@@]2(C(=O)OC)CO[C@H]3[C@@H](O)[C@@](C)([C@]45O[C@@]4(C)[C@H]4C[C@@H]5O[C@@H]5OC=C[C@@]54O)[C@H]4[C@]1(CO[C@]4(O)C(=O)OC)[C@@H]32 | 9.93% (inactive)
C=CC1(C)OC(=O)N(c2cc(Cl)cc(Cl)c2)C1=O (centres undefined) | -13.3% (inactive)
